Where a name gives a salt, the structure may show the parent alone.
test system: Saccharomyces cerevisiae; assay: fraction of cells in G1 phase (DNA content, flow cytometry); higher = more cells with unreplicated DNA (G1 delay); conditions: temperature: 30 C; YPD; JTY2953 pdr5 snq2 (sensitized); drug added to: cultures diluted from stationary phase; 6-7 h
Outline: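 S. cerevisiae in YPD at 30°C was treated with library drugs, with DMSO-only wells as reference. Sensitized JTY2953 cultures diluted 1∶200 from overnight received a final 20 µg/ml and were fixed after 6–7 h; other runs dosed dividing JTY2953 (fixed 6 h later) or BY4741 (4.33 h later). Ethanol-fixed cells were stained with SYTOX Green and 10,000 events read by flow cytometry. G1 fraction is the Dean-Jett-Fox G1 peak area over G1 plus G2/M areas.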

SMILES	fraction of cells in G1 phase
Nc1c2c(nc3ccccc13)CCCC2O (configuration not stated) [Hydroxytacrine maleate] (93.3405 µM)	0.513
O=C(Nc1cccc2c(=O)cc(-c3nnn[nH]3)oc12)c1ccc(OCCCCc2ccccc2)cc1 [Pranlukast] (41.5355 µM)	0.561
CC(C(=O)O)c1cccc(Oc2ccccc2)c1 (configuration not stated) [Fenoprofen] (82.5501 µM)	0.502
N=C(N)NC(=O)Cc1c(Cl)cccc1Cl [Guanfacine HCl] (70.7818 µM)	0.495
CC(C)[N+]1(C)[C@@H]2CC[C@H]1CC(OC(=O)C(CO)c1ccccc1)C2 (some centres not stated) [Ipratropium Br] (60.1563 µM)	0.508
C[C@]12C[C@H](O)[C@H]3[C@@H](CCC4=CC(=O)CC[C@@]43C)[C@@H]1CC[C@@H]2C(=O)CO [Corticosterone] (57.7249 µM)	0.512
C[N+](C)(C)CCOC(=O)CCC(=O)OCC[N+](C)(C)C [Succinylcholine] (68.8691 µM)	0.467
Cc1c(C)c2c(c(C)c1O)CCC(C)(COc1ccc(CC3SC(=O)NC3=O)cc1)O2 (configuration not stated) [Troglitazone] (45.2949 µM)	0.591
CN(C)CCC[C@@]1(c2ccc(F)cc2)OCc2cc(C#N)ccc21 [Escitalopram] (61.652 µM)	0.496
O=C(NCCO[N+](=O)[O-])c1cccnc1 [Nicorandil] (94.7066 µM)	0.516
CN1CCN(c2c(F)cc3c(=O)c(C(=O)O)cn4c3c2SCC4)CC1 [Rufloxacin] (55.0337 µM)	0.466
COc1c(C)c2c(c(O)c1C/C=C(\C)CCC(=O)O)C(=O)OC2 [Mycophenolic acid] (62.4326 µM)	0.54
